# Values joined by “and” are separate entries in the source; they are usually repeats but may differ in a detail not shown here. Equal values may be shown once. Inconclusive results are not listed. Active and inactive are the calls of the source. The calls were made as follows, unless noted: active = hit-call score of the fitted dose curve at least 0.9, where 1 is the maximum; inactive = score below 0.9.
# Tests used:
# [1] = CCTE_Shafer_MEA_acute_spike_number: CCTE's Neural Acute Assay for Total Number of Spikes, Shafer Lab (AID 2284008);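 also: curve fitted for decrease in spike count so AC50 reflects inhibitors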
# How it was run: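 Read-out is the total spike count over 40 min, expressed as percent change from each well's own pre-treatment baseline and fitted in the loss direction against DMSO. Rat cortical neurons were exposed at 0.03-40 uM on DIV 13 or 15.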
# [2] = CCTE_Shafer_MEA_acute_firing_rate_mean: CCTE's Neural Acute Assay for Mean Firing Rate, Shafer Lab (AID 2284009);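 also: analyzed for loss of signal so actives lower firing rate relative to DMSO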
# How it was run: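 Primary rat cortical neurons on 16-electrode MEA wells were exposed on DIV 13 or 15 to compound (0.03-40 uM). Spike counts per recording time, averaged over electrodes, were compared between 40-min baseline and 40-min post-exposure recordings as percent change.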
# [3] = CCTE_Shafer_MEA_acute_burst_duration_mean: CCTE's Neural Acute Assay for Mean Burst Duration, Shafer Lab (AID 2284014);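 also: hits are decreases in mean burst duration relative to DMSO controls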
# How it was run: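 Mean burst duration was compared between a 40 min baseline and a 40 min recording in the presence of compound (0.03-40 uM, 37 C), giving percent change per well. Cultures were rat cortical neurons at DIV 13 or 15; wells needed ≥10 active electrodes.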
# [4] = CCTE_Shafer_MEA_acute_per_burst_spike_number_mean: CCTE's Neural Acute Assay for Average Number of Spikes Per Burst, Shafer Lab (AID 2284015);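 also: hits are decreases in mean spikes per burst versus baseline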
# How it was run: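 Read-out: percent change in mean spikes per burst, each well's post-exposure 40-min recording versus its own 40-min baseline. Rat cortical cultures, DIV 13 or 15, compounds 0.03-40 uM; DMSO is negative control, loss-of-signal fitting.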
# [5] = CCTE_Shafer_MEA_acute_interburst_interval_mean: CCTE's Neural Acute Assay for Mean Interburst Interval, Shafer Lab (AID 2284016);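 also: percent change of mean interburst interval versus each well's own pre-dose baseline; curves fitted for decrease in interburst interval relative to DMSO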
# How it was run: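 Rat cortical cultures, DIV 13/15; 20 min equilibration, 40 min baseline, compound 0.03-40 uM, 40 min re-recording, 37 C. Spikes detected at 8x rms noise (300-5000 Hz band-pass). Endpoint: % change in interburst interval, fitted in loss direction vs DMSO.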
# [6] = read-out: Monokine induced gamma interferon (MIG), CXCL9 (gene 4283); assay: BSK_KF3CT_MIG: BioMAP Diversity Plus: KF3CT Assay for Monokine induced gamma interferon (MIG) Biomarker Activity (AID 2284248); details: primary human keratinocytes with fibroblasts
# How it was run: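 KF3CT system: keratinocyte/fibroblast co-culture, 24 h post-dose, MIG by ELISA; activity vs DMSO, positive fitting direction.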
# [7] = read-out: Plasminogen activator inhibitor-1 (PAI1), SERPINE1 (gene 5054); assay: BSK_KF3CT_PAI1: BioMAP Diversity Plus: KF3CT Assay for Plasminogen activator inhibitor-1 (PAI1) Biomarker Activity (AID 2284252); details: primary human keratinocytes with fibroblasts
# How it was run: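 Cells (human keratinocytes co-cultured with foreskin fibroblasts) are exposed to test chemical for 24 h. PAI-1 is then measured by ELISA and analysed for signal gain against DMSO.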
# [8] = read-out: Interferon-inducible T-cell alpha chemoattractant (ITAC), CXCL11 (gene 6373); assay: BSK_BE3C_ITAC: BioMAP Diversity Plus: BE3C Assay for Interferon-inducible T-cell alpha chemoattractant (ITAC) Biomarker Activity (AID 2284279); details: primary human bronchial epithelial cells
# How it was run: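 BE3C cells (human primary bronchial epithelium), 24 h compound exposure, I-TAC by ELISA, DMSO = negative control/baseline, positive fitting direction.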
# [9] = read-out: Interleukin-8 (IL8), CXCL8 (gene 3576); assay: BSK_BE3C_IL8: BioMAP Diversity Plus: BE3C Assay for Interleukin-8 (IL8) Biomarker Activity (AID 2284280); details: primary human bronchial epithelial cells
# How it was run: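 Primary human bronchial epithelial cells (BE3C system) were exposed to test chemical for 24 h, and IL-8 levels were then measured by ELISA. Activity was fitted in the positive (gain-of-signal) direction against a DMSO negative-control baseline.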
# [10] = read-out: Plasminogen activator inhibitor-1 (PAI1), SERPINE1 (gene 5054); assay: BSK_CASM3C_PAI1: BioMAP Diversity Plus: CASM3C Assay for Plasminogen activator inhibitor-1 (PAI1) Biomarker Activity (AID 2284284); details: primary human coronary artery smooth muscle cells;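 also: PAI-1 protein level measured by ELISA 24 h after dosing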
# [11] = read-out: Intercellular Adhesion Molecule 1 (ICAM1), ICAM1 (gene 3383); assay: BSK_hDFCGF_ICAM1: BioMAP Diversity Plus: hDFCGF Assay for Intercellular Adhesion Molecule 1 (ICAM1) Biomarker Activity (AID 2284287); details: primary human foreskin fibroblasts
# How it was run: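 ICAM-1 ELISA readout 24 h after dosing, DMSO as baseline, in human dermal foreskin fibroblast cultures. Cytotoxicity checked in parallel wells by SRB staining (0.1% SRB, 10% TCA fixation, 560 nm).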
# [12] = ATG_AP_1_CIS: Attagene CIS-FACTORIAL HepG2 Assay for human Activator Protein 1 (AP-1) (AID 2282931); details: HepG2 Attagene cis-factorial AP-1 reporter mRNA; actives raise or lower the signal
# How it was run: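 HepG2 cells transiently transfected with cis-element-driven multiplex reporter units; 24 h compound exposure. Reporter mRNA quantified by RT-PCR, FAM-labelled fragments resolved by capillary electrophoresis; bidirectional fit versus DMSO baseline.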
# [13] = ATG_GRE_CIS: Attagene CIS-FACTORIAL HepG2 Assay for human Glucocorticoid Response Elements (GRE) (AID 2282947); details: HepG2 GRE cis-reporter, Attagene multiplex mRNA; actives raise or lower the signal
# How it was run: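 Reporter transcripts read by RT-PCR with capillary electrophoresis fluorescence after a 24 h chemical exposure of HepG2 cells transiently transfected with multiple cis-element reporter units. Gain or loss fitted against DMSO.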
# [14] = ATG_PBREM_CIS: Attagene CIS-FACTORIAL HepG2 Assay for human Phenobarbital-responsive Enhancer Module (PBREM) (AID 2282955); details: HepG2 PBREM cis-reporter, Attagene multiplexed transcription; actives raise or lower the signal
# How it was run: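 HepG2 cells transiently transfected with multiple cis-regulated reporter transcription units; endogenous factor activity at the PBREM element measured as reporter mRNA 24 h after dosing, via RT-PCR and capillary electrophoresis of fluorescent fragments; bidirectional fitting versus DMSO.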
# [15] = ATG_M_19_TRANS: Attagene TRANS-FACTORIAL HepG2 Assay for M19 Transcription Factor (Internal Marker) (AID 2282974; active = hit-call score of the fitted dose curve at least 0.9, where 1 is the maximum); details: HepG2 Attagene TRANS-FACTORIAL M19 internal marker reporter
# How it was run: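 HepG2 cells transiently transfected with multiple GAL4-UAS reporter transcription units were exposed to chemicals for 24 h. Reporter mRNA was read by RT-PCR, 6-FAM primer extension, HpaI digestion and capillary electrophoresis; gain of signal fitted relative to DMSO.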
# [16] = target: Oxysterols receptor LXR-alpha (Homo sapiens) (UniProt Q13133); assay: ATG_LXRa_TRANS: Attagene TRANS-FACTORIAL HepG2 Assay for human Liver X Receptor alpha (LXRa) (AID 2282980; active = hit-call score of the fitted dose curve at least 0.9, where 1 is the maximum); details: HepG2 Attagene TRANS reporter, LXRa transactivation
# How it was run: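 Transfect HepG2 with GAL4-UAS multiplex reporter constructs (TRANS format, chimeric receptor-GAL4); treat 24 h; extract RNA, reverse-transcribe, PCR-amplify, FAM-label, HpaI-digest; resolve fragments by capillary electrophoresis. Upward response vs DMSO.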
# [17] = ATG_M_06_TRANS: Attagene TRANS-FACTORIAL HepG2 Assay for M06 Transcription Factor (Internal Marker) (AID 2282983; active = hit-call score of the fitted dose curve at least 0.9, where 1 is the maximum); details: HepG2 Attagene TRANS M06 internal marker reporter
# How it was run: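 Background control endpoint: reporter mRNA from transiently transfected HepG2 after 24 h dosing, detected by RT-PCR with capillary electrophoresis fluorescence. Analysed for gain versus DMSO.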
# [18] = target: Hepatocyte nuclear factor 4-alpha (Homo sapiens) (UniProt P41235); assay: ATG_HNF4a_TRANS: Attagene TRANS-FACTORIAL HepG2 Assay for human Hepatocyte Nuclear Factor 4 alpha (HNF4a) (AID 2282982; active = hit-call score of the fitted dose curve at least 0.9, where 1 is the maximum); details: HepG2 HNF4a transactivation reporter, mRNA readout
# How it was run: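 Activity of an exogenous HNF4a–Gal4 fusion scored as induced GAL4-UAS reporter transcripts after 24 h chemical exposure of transfected human HepG2 cells. Read-out via RT-PCR with 6-FAM labelling and capillary electrophoresis; rise over DMSO baseline.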
# [19] = target: mouse Estrogen Receptor alpha (Era), Esr1 (gene 13982) (UniProt P19785); assay: NVS_NR_mERa: NovaScreen (NVS) Nuclear Receptor Binding Assay for mouse Estrogen Receptor alpha (Era) (AID 2283378; active = hit-call score of the fitted dose curve at least 0.9, where 1 is the maximum;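 also: hit means loss of bound radioligand signal relative to DMSO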)
# How it was run: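 Extracted mouse Era incubated with tritiated or iodinated radioligand plus test chemical, 18 h. Bound fraction separated on filters, counted by scintillation. DMSO = negative control/baseline; duplicate single-point at 25 uM, then concentration-response follow-up.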
# [20] = ATG_M_32_TRANS: Attagene TRANS-FACTORIAL HepG2 Assay for M32 Transcription Factor (Internal Marker) (AID 2282984; active = hit-call score of the fitted dose curve at least 0.9, where 1 is the maximum;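 also: transcript level of a background control reporter unit measured by RT-PCR and capillary electrophoresis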); details: HepG2 Attagene TRANS M32 internal marker reporter
# How it was run: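 Internal background reporter in transfected HepG2: after 24 h chemical exposure, RNA reverse-transcribed, reporter cDNA amplified, fluorescently labelled and HpaI-cut, then sized by capillary electrophoresis. Gain of signal fitted against DMSO control.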
# mouse Estrogen Receptor alpha (Era), Esr1 (gene 13982), sequence (P19785 whole entry, looked up): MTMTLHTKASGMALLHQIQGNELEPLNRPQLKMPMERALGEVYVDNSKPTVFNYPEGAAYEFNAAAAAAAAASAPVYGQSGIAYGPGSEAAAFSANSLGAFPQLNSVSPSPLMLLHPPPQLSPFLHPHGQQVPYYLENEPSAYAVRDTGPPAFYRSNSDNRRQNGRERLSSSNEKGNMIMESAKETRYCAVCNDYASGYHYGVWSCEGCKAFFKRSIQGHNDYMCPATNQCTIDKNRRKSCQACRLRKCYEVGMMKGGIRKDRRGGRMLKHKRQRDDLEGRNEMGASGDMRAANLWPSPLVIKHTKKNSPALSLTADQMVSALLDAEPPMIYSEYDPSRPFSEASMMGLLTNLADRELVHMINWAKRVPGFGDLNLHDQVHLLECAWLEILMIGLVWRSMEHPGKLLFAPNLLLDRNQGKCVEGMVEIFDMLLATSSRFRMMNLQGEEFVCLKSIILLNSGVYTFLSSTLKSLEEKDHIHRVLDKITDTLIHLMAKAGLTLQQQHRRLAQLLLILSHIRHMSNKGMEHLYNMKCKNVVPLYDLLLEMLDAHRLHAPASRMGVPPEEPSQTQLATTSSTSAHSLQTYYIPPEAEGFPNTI
# Oxysterols receptor LXR-alpha (Homo sapiens), sequence (Q13133 whole entry, looked up, the tested form may be a part): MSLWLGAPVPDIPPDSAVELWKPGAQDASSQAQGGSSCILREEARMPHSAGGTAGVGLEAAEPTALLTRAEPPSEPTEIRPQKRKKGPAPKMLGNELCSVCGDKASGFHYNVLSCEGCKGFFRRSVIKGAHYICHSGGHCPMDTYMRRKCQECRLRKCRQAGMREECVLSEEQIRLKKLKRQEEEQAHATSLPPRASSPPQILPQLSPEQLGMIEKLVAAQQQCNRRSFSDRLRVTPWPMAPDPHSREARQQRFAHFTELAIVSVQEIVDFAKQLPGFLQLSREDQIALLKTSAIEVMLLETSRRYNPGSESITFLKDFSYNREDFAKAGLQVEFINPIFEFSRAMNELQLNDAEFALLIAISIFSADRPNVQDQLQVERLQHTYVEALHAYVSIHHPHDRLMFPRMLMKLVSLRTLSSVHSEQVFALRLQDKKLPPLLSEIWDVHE
# Hepatocyte nuclear factor 4-alpha (Homo sapiens), sequence (P41235 whole entry, looked up, the tested form may be a part): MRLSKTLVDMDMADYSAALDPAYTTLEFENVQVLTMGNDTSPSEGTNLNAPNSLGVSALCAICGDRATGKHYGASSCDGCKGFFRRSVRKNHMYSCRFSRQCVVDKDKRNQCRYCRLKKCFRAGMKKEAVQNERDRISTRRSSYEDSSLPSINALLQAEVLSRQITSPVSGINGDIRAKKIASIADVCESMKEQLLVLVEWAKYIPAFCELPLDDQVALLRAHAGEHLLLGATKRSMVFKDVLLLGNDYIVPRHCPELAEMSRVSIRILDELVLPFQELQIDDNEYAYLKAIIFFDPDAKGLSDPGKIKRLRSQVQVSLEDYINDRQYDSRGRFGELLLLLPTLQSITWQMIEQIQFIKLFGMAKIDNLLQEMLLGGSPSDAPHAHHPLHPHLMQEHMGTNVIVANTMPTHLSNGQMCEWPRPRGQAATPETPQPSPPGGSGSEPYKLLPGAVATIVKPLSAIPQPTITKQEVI
structure (smiles),measurement,setting,value
CC(C)C1OCCN1CCOC(=O)NCCCCCCNC(=O)OCCN1CCOC1C(C)C (stereo not drawn),AC50,[1],16.3 nM (active)
same,AC50,[2],16.3 nM (active)
same,outcome,[3],inactive
same,outcome,[4],inactive
same,outcome,[5],inactive
same,outcome,[6],inactive
same,outcome,[7],inactive
same,outcome,[8],inactive
same,outcome,[9],inactive
same,outcome,[10],inactive
same,outcome,[11],inactive
O=[N+]([O-])c1cc(S(=O)(=O)Nc2ccccc2)ccc1Nc1ccccc1,AC50,[1],2980 nM (active)
same,AC50,[2],2980 nM (active)
same,outcome,[3],inactive
same,outcome,[4],inactive
same,outcome,[5],inactive
same,AC50,[6],33.7 µM (active) and 31.5 µM (active)
same,AC50,[7],25.9 µM (active) and 16.2 µM (active)
same,AC50,[8],28.7 µM (active) and 29.5 µM (active)
same,AC50,[9],20 µM (active) and 7.26 µM (active)
same,outcome,[10],inactive
same,AC50,[11],31 µM (active) and 36.6 µM (active)
CCOc1ccc2c(c1)C(C)CC(C)(C)N2 (stereo not drawn),outcome,[12],inactive
same,outcome,[13],inactive
same,outcome,[14],inactive
same,outcome,[15],inactive
same,AC50,[16],14500 nM (active)
same,outcome,[17],inactive
CC/C=C\CCCCCO,outcome,[12],inactive
same,outcome,[14],inactive
same,outcome,[18],inactive
same,outcome,[17],inactive
CCCCCCCCCCCCSC#N,AC50,[19],6160 nM (active)
CCCc1c(OCCCCc2nn[nH]n2)ccc(C(C)=O)c1O,outcome,[12],inactive
same,outcome,[13],inactive
same,outcome,[14],inactive
same,outcome,[16],inactive
same,outcome,[18],inactive
same,outcome,[17],inactive
same,outcome,[20],inactive
COc1ccc(C(=O)c2ccccc2O)c(O)c1,AC50,[1],21.5 nM (active)
same,AC50,[2],5.33 nM (active)
same,outcome,[3],inactive
same,outcome,[4],inactive
same,outcome,[5],inactive
same,outcome,[6],inactive
same,outcome,[7],inactive
same,outcome,[8],inactive
same,outcome,[9],inactive
same,outcome,[10],inactive
same,outcome,[11],inactive
COC(=O)CCSCCC(=O)OC,outcome,[13],inactive
same,outcome,[14],inactive
same,outcome,[15],inactive
same,outcome,[20],inactive
CCC[Si](OC(C)=O)(OC(C)=O)OC(C)=O,AC50,[1],72.1 nM (active)
same,AC50,[2],72.1 nM (active)
same,outcome,[3],inactive
same,outcome,[4],inactive
same,outcome,[5],inactive
same,outcome,[6],inactive
same,outcome,[7],inactive
same,outcome,[8],inactive
same,outcome,[9],inactive
same,outcome,[10],inactive
same,outcome,[11],inactive
CCCCCC1CCCC(=O)O1 (stereo not drawn),outcome,[13],inactive
same,outcome,[14],inactive
same,outcome,[15],inactive
same,outcome,[16],inactive
same,outcome,[18],inactive
same,outcome,[20],inactive
Cc1ccccc1S(=O)(=O)O,outcome,[12],inactive
same,outcome,[15],inactive
same,outcome,[18],inactive
same,outcome,[17],inactive
O=C1CCCCCCCCCCCCCC1,outcome,[13],inactive
same,outcome,[16],inactive
same,outcome,[17],inactive
same,outcome,[20],inactive
CCCCNC(N)=O,outcome,[14],inactive
COC(=O)CCCC(=O)O,outcome,[19],inactive
Cc1oc(C)c(C(=O)Nc2ccccc2)c1C,outcome,[19],inactive
CC(C)CC(=O)C1C(=O)c2ccccc2C1=O,outcome,[19],inactive
Cc1cccc(NC(=S)N(C)C)c1,outcome,[19],inactive
CNC(=O)Nc1ccc(Cl)c(Cl)c1,outcome,[19],inactive
CCCCCCCCOCCCN,outcome,[19],inactive
CNCCC(Oc1ccc(C(F)(F)F)cc1)c1ccccc1 (stereo not drawn),AC50,[1],877 nM (active)
same,AC50,[2],877 nM (active)
same,outcome,[3],inactive
same,outcome,[4],inactive
same,outcome,[5],inactive
COc1ccc(COC=O)cc1,outcome,[19],inactive

# — PubChem BioAssay (EPA / NIEHS)
